Where a structure was tested more than once in an assay, its records may differ in their call. Active and inactive are the calls of the source. Rule for the calls: active = hit-call score of the fitted dose curve at least 0.9, where 1 is the maximum; inactive = score below 0.9.
assay: CCTE_Shafer_MEA_dev_per_burst_interspike_interval: CCTE's Neural Network Formation Assay for Burst Interspike Interval, Shafer Lab (AID 2284044);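 note: mean spike spacing inside bursts as AUC over recordings on days 5 7 9 12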;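 for AC50: potency for a decrease of within-burst interspike interval below DMSO level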
Procedure, shortened: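 Rat cortical primary cultures, 16 electrodes/well; compound from plating, renewed with full media change DIV 5 and 9. Spikes via adaptive detector; per-burst ISI well-mean over active bursting electrodes; AUC of DIV 5/7/9/12 recordings; loss-direction fit vs DMSO.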

Compound | AC50 | outcome
C[n+]1ccc(-c2cc[n+](C)cc2)cc1 | 2.33 µM (active) | –
C/C(=C/C=C/[C@@H](C)C(=O)O)[C@H]1CN[C@H](C(=O)O)[C@H]1CC(=O)O | 1.33 µM (active) | inactive
CP(=O)(O)CCC(N)C(=O)O (centres undefined) | – | inactive
NCCc1cc(O)c(O)cc1O | – | inactive
CCOP(=S)(OCC)SCS(=O)C(C)(C)C (centres undefined) | – | inactive
C[n+]1ccc(-c2ccccc2)cc1 | – | inactive
O=C(O)CNCP(=O)(O)O | – | inactive
C#CCN(C)[C@H](C)Cc1ccccc1 | – | inactive
Cn1nc(C(F)(F)F)c(CS(=O)(=O)C2=NOC(C)(C)C2)c1OC(F)F | 26.3 µM (active) | –
CCCCC(CC)COC(=O)c1cc(Br)c(Br)c(Br)c1Br (centres undefined) | – | inactive
CC1(C)C(C=C(Cl)c2ccc(Cl)cc2)C1C(=O)OC(C#N)c1ccc(F)c(Oc2ccccc2)c1 (centres undefined) | 7.6 µM (active) | –
CCOP(=O)(Oc1cnc(C(C)(C)C)nc1)OC(C)C (centres undefined) | – | inactive
CC1(C)[C@H](C=C(Cl)Cl)[C@H]1C(=O)OCc1c(F)c(F)cc(F)c1F | 13.7 µM (active) | –
CC(=O)[O-].CC(=O)[O-].O.O.O.[Pb+2] | – | inactive
CC1(C)C(C=C(Cl)Cl)C1C(=O)O[C@H](C#N)c1cccc(Oc2ccccc2)c1 (some centres undefined) | 2.89 µM (active) | –
CCOP(=O)(OCC)OC(Cl)C(Cl)(Cl)Cl (centres undefined) | 3.48 µM (active) | –
CCOP(=O)(OCC)SCSC(C)(C)C | – | inactive
CC1(C)[C@@H](C=C(Cl)Cl)[C@@H]1C(=O)O[C@@H](C#N)c1ccc(F)c(Oc2ccccc2)c1 | – | inactive
COP(=O)(OC)SCN1C(=O)c2ccccc2C1=O | – | inactive
CP(=O)(O)CC[C@H](N)C(=O)O | – | inactive
CC(=O)[O-].[Tl+] | – | inactive

assay: CCTE_Shafer_MEA_dev_interburst_interval_mean: CCTE's Neural Network Formation Assay for Mean Interburst Interval, Shafer Lab (AID 2284046);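 note: well-mean interburst interval of bursting electrodes as AUC over four recording days; curve fitted for decrease in interburst interval relative to DMSO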
Procedure, shortened: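 Network formation assay in primary rat cortical cultures, exposed from DIV 0 to 12. Mean interburst interval per well, integrated as AUC over four recordings.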

Compound | AC50 | outcome
C[n+]1ccc(-c2cc[n+](C)cc2)cc1 | 1.16 µM (active) | –
C/C(=C/C=C/[C@@H](C)C(=O)O)[C@H]1CN[C@H](C(=O)O)[C@H]1CC(=O)O | 0.0322 µM (active) | inactive
CP(=O)(O)CCC(N)C(=O)O (centres undefined) | – | inactive
NCCc1cc(O)c(O)cc1O | – | inactive
CCOP(=S)(OCC)SCS(=O)C(C)(C)C (centres undefined) | – | inactive
C[n+]1ccc(-c2ccccc2)cc1 | – | inactive
O=C(O)CNCP(=O)(O)O | – | inactive
C#CCN(C)[C@H](C)Cc1ccccc1 | – | inactive
Cn1nc(C(F)(F)F)c(CS(=O)(=O)C2=NOC(C)(C)C2)c1OC(F)F | – | inactive
CCCCC(CC)COC(=O)c1cc(Br)c(Br)c(Br)c1Br (centres undefined) | 16.8 µM (active) | –
CC1(C)C(C=C(Cl)c2ccc(Cl)cc2)C1C(=O)OC(C#N)c1ccc(F)c(Oc2ccccc2)c1 (centres undefined) | 13.6 µM (active) | –
CCOP(=O)(Oc1cnc(C(C)(C)C)nc1)OC(C)C (centres undefined) | – | inactive
CC1(C)[C@H](C=C(Cl)Cl)[C@H]1C(=O)OCc1c(F)c(F)cc(F)c1F | 13.9 µM (active) | –
CC(=O)[O-].CC(=O)[O-].O.O.O.[Pb+2] | – | inactive
CC1(C)C(C=C(Cl)Cl)C1C(=O)O[C@H](C#N)c1cccc(Oc2ccccc2)c1 (some centres undefined) | 8.7 µM (active) | –
CCOP(=O)(OCC)OC(Cl)C(Cl)(Cl)Cl (centres undefined) | 3.57 µM (active) | –
CCOP(=O)(OCC)SCSC(C)(C)C | – | inactive
CC1(C)[C@@H](C=C(Cl)Cl)[C@@H]1C(=O)O[C@@H](C#N)c1ccc(F)c(Oc2ccccc2)c1 | – | inactive
COP(=O)(OC)SCN1C(=O)c2ccccc2C1=O | – | inactive
CP(=O)(O)CC[C@H](N)C(=O)O | – | inactive
CC(=O)[O-].[Tl+] | – | inactive

assay: CCTE_Shafer_MEA_dev_inter_network_spike_interval_mean: CCTE's Neural Network Formation Assay for Mean Inter-network Spike Interval, Shafer Lab (AID 2284047)
Procedure, shortened: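 Compound was given at plating to primary rat cortical neurons and renewed with full medium changes on DIV 5 and 9. Extracellular activity was recorded on days 5, 7, 9, 12; AUC values were fitted for loss relative to DMSO control.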

Compound | outcome
Cn1nc(C(F)(F)F)c(CS(=O)(=O)C2=NOC(C)(C)C2)c1OC(F)F | inactive
CCCCC(CC)COC(=O)c1cc(Br)c(Br)c(Br)c1Br (centres undefined) | inactive
CCOP(=O)(OCC)SCSC(C)(C)C | inactive

assay: CCTE_Shafer_MEA_dev_network_spike_number: CCTE's Neural Network Formation Assay for Number of Network Spikes, Shafer Lab (AID 2284048);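 note: synchronized bursts across electrodes counted on days 5 7 9 12 and integrated as AUC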;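 for AC50: fit as a loss of signal meaning fewer network spikes than DMSO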
Procedure, shortened: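 Extracellular recordings from 16-electrode wells track network formation in rat cortical cultures under continuous treatment from plating. The endpoint is network spike number, expressed as AUC across DIV 5–12 relative to DMSO vehicle.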

Compound | AC50 | outcome
C[n+]1ccc(-c2cc[n+](C)cc2)cc1 | 2.31 µM (active) | –
C/C(=C/C=C/[C@@H](C)C(=O)O)[C@H]1CN[C@H](C(=O)O)[C@H]1CC(=O)O | 0.0218 µM (active) | inactive
CP(=O)(O)CCC(N)C(=O)O (centres undefined) | – | inactive
NCCc1cc(O)c(O)cc1O | – | inactive
CCOP(=S)(OCC)SCS(=O)C(C)(C)C (centres undefined) | – | inactive
C[n+]1ccc(-c2ccccc2)cc1 | – | inactive
O=C(O)CNCP(=O)(O)O | – | inactive
C#CCN(C)[C@H](C)Cc1ccccc1 | – | inactive
Cn1nc(C(F)(F)F)c(CS(=O)(=O)C2=NOC(C)(C)C2)c1OC(F)F | – | inactive
CCCCC(CC)COC(=O)c1cc(Br)c(Br)c(Br)c1Br (centres undefined) | – | inactive
CC1(C)C(C=C(Cl)c2ccc(Cl)cc2)C1C(=O)OC(C#N)c1ccc(F)c(Oc2ccccc2)c1 (centres undefined) | 14.4 µM (active) | –
CCOP(=O)(Oc1cnc(C(C)(C)C)nc1)OC(C)C (centres undefined) | – | inactive
CC1(C)[C@H](C=C(Cl)Cl)[C@H]1C(=O)OCc1c(F)c(F)cc(F)c1F | 23.3 µM (active) | –
CC(=O)[O-].CC(=O)[O-].O.O.O.[Pb+2] | 2.98 µM (active) | –
CC1(C)C(C=C(Cl)Cl)C1C(=O)O[C@H](C#N)c1cccc(Oc2ccccc2)c1 (some centres undefined) | 7.66 µM (active) | –
CCOP(=O)(OCC)OC(Cl)C(Cl)(Cl)Cl (centres undefined) | 0.833 µM (active) | –
CCOP(=O)(OCC)SCSC(C)(C)C | – | inactive
CC1(C)[C@@H](C=C(Cl)Cl)[C@@H]1C(=O)O[C@@H](C#N)c1ccc(F)c(Oc2ccccc2)c1 | – | inactive
COP(=O)(OC)SCN1C(=O)c2ccccc2C1=O | – | inactive
CP(=O)(O)CC[C@H](N)C(=O)O | – | inactive
CC(=O)[O-].[Tl+] | – | inactive

From PubChem BioAssay (EPA / NIEHS)
